The results in this text go back to PubChem BioAssay AID1508602 (The Scripps Research Institute Molecular Screening Center, 2020).

Screen size: about 650,000 compounds; about 6,800 (1%) were called active. This is one part of a sample in which actives are shown more often than they occur. A number with no mark means an inactive call. No stated cut-off is given here; in the data, active means activation above about 4.9%; inactive means the rest.

Sequence of G-protein coupled receptor 151 (Homo sapiens) (Q8TDV0 whole entry, looked up): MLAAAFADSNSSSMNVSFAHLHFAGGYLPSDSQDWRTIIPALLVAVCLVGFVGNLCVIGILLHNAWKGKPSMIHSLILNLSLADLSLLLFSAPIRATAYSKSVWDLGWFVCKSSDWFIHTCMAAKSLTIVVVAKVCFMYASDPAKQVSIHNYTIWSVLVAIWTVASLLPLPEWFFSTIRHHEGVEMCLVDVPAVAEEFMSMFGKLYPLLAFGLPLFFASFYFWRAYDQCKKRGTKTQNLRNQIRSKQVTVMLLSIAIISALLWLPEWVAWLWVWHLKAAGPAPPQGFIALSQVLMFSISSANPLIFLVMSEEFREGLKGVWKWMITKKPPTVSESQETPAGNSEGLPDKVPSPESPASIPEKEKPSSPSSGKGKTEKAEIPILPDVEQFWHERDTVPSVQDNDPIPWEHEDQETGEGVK

This test addresses G-protein coupled receptor 151 (Homo sapiens) (UniProt Q8TDV0). The test is described as follows: activates the human receptor GPR151, primary screen, cell-based, PathHunter beta-arrestin, luminescence (AID 1508602).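 Further: 0% = median of compound wells and 100% = cells with positive control.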 Conditions: PathHunter beta-arrestin GPR151 cells, at 11.2 µM, active compounds read high.
Regarding `Cc1csc(Nc2ncnc(N)c2[N+](=O)[O-])n1`, the activation was -0.642%.

Consider `Cn1c(=O)cc(OCC(=O)NCCN2CCOCC2)c2ccccc21`, for which the activation is -0.103%. Then `COc1cc(-c2ncnn2-c2ccc(Cl)cc2)ccc1OCc1ccccc1`, with -3.78%. Under `CCC(=O)Nc1cccc(Nc2nc(Cl)nc(Nc3cccc(NC(=O)CC)c3)n2)c1` stands 0.686%. Take `CCCc1c(C)nc2c(C(=O)NC3CCCCCCC3)c[nH]n2c1=O`: the activation is 1.02%. As for `Cn1c(=NC(=O)CN2C(=O)c3ccccc3C2=O)sc2cc(F)cc(F)c21`, the activation is 0.254%. Then `COc1ccc(C=C(C#N)C#N)c(CSc2ccccn2)c1`, with 5.44% (active); and `O=C1c2cccc([N+](=O)[O-])c2C(=O)N1c1ccc2ccccc2c1`, with 0.404%. In the case of `O=C(Nc1ccc2cn[nH]c2c1)c1ccc(F)cc1F`, the activation is -2.11%. Then `CCCOc1ccc([N+](=O)[O-])cc1C=C1C(=O)NC(=O)NC1=O`, with 5.32% (active); and `COCCN1C(=O)CC(CC(=O)N(C)C(C)C)(c2ccccc2F)C1=O` (stereo not drawn), with -1.69%. Under `O=C(Cn1c(=O)n(Cc2ccc(F)cc2)c(=O)c2cccnc21)Nc1ccccc1F` stands 0.571%. Under `CC(O)CNc1ncnc2c1c(-c1ccccc1)cn2-c1ccc(Cl)cc1` (stereo not drawn) stands -0.64%; under `c1ccc(-c2ccccc2OCCCCNCCN2CCOCC2)cc1`, 0.194%. Turning to `COc1cccc(/C=C2/C(=O)NC(=O)N(c3ccccc3F)C2=O)c1`, the activation is 4.98% (active).

In the case of `O=C(Nc1ccc(Br)cc1Cl)N1CCN(c2ncccn2)CC1`, the activation was -0.59%. With `COc1ccc2c(=O)c(C(=O)O)c[nH]c2c1`, the activation was -1.56%. Then `NCCCC[C@@H]1NC(=O)[C@H]2CN(C(=O)OCc3ccccc3)CCN2C1=O`, with -0.551%; and `CCOC(=O)CCC(=O)OC(C(=O)c1ccccc1)c1ccccc1` (stereo not drawn), with 0.912%. Under `CCOc1ccc(CN2CCN(Cc3ccc(C)o3)C(CCO)C2)cc1CO` (stereo not drawn) stands 1.78%; under `O=C(/C=C/c1ccccc1Cl)Nc1ccc(I)cc1`, 1.42%; under `CC(C)N1CCc2c(sc(NC(=O)Cc3ccccc3)c2C#N)C1`, 4.91% (active). Under `COc1cc(C2C(C(=O)Nc3ccccn3)=C(C)NC3=C2C(=O)CCC3)cc(OC)c1OC` (stereo not drawn) stands 0.722%.

Regarding `CCOC(=O)c1cnc2c(C)c(Cl)ccc2c1Nc1cccc(C)c1`, the activation is 1.7%. Then `Cn1ncc2c(NNC(=O)c3ccc(C(C)(C)C)cc3)ncnc21`, with 1.02%; and `Oc1ccc(-c2cnc3ccc(NC4CCOCC4)nn23)cc1`, with -0.504%. On to `O=C(NCCc1c[nH]c2ccccc12)c1cccs1`, for which the activation is -0.507%.

In the case of `O=C1CCCC2=C1C(c1ccccc1[N+](=O)[O-])c1c([nH]c(=O)[nH]c1=O)N2` (stereo not drawn), the activation is -0.211%. With `CCc1ccc(NC(=O)CN2C(=O)CSC(C)C2=O)cc1` (stereo not drawn), the activation is -0.109%. Then `COc1ccccc1C1CCCN1C(=O)C1CC(Cc2ccc(F)cc2)=NO1` (stereo not drawn), with 1.31%; and `Cc1ccc(Cl)cc1NC(=O)C1CC(=O)c2ccccc21` (stereo not drawn), with 0.739%; and `Cn1c(SCCN2CCCCC2)nnc1C1CCN(C/C=C/c2ccco2)CC1`, with 1.24%. Under `COCCNCCOc1ccc(C(C)(C)C)cc1` stands 8.42% (active); under `C[C@H]1Cc2c(COc3ccccc3)nc3c(c2CO1)CN(C(=O)Nc1cccc(C#N)c1)CC3`, -0.449%; under `Cn1c(SCC(=O)NCc2cccs2)nnc1C1CC1`, 0.896%. Under `CC(C)C(=O)NC(C)c1nnc2n1CCN(Cc1ccc3cccnc3c1)CC2` (stereo not drawn) stands 5.04% (active); under `Cc1nc2ccccc2c(=O)n1-c1ccc(OC(F)(F)C(F)F)cc1`, -0.339%. In the case of `CCOc1ccc(N2C(=O)C3C4C=CC(C5CC45)C3C2=O)cc1` (stereo not drawn), the activation is -1.25%. As for `CCCc1cc(=O)[nH]c2nnc(SCC(=O)Nc3cc(OC)ccc3OC)n12`, the activation is -0.547%. Then `Cc1ccc(-n2[nH]c(C)c(C=Nc3ccc(N=Cc4c(C)[nH]n(-c5ccc(C)c(C)c5)c4=O)cc3)c2=O)cc1C`, with 1.34%; and `N#Cc1ccc(C(=O)OCc2ccc(Br)cc2)cc1`, with -1.47%; and `C#CCOc1ccc(Br)cc1/C=C1\NC(=S)N(C)C1=O`, with 5.86% (active). Then `CCOC(=O)C1=C(C)N=c2s/c(=C\c3cccc(OC)c3OCC)c(=O)n2C1c1ccccc1OC(C)C` (stereo not drawn), with 2.86%; and `CCCCNC(=O)C1CCC(=O)N1Cc1ccc(F)cc1` (stereo not drawn), with 1.65%; and `COc1ccc(-c2noc(Nc3ccc(F)cc3)n2)cc1OC`, with -0.36%. Under `Cc1ccc(S(=O)(=O)Oc2ccc(/C=C3\SC(N)=NC3=O)cc2)cc1` stands -0.455%; under `Cc1ccc(N2NC3(CCCCC3)NC2=S)cc1C`, 1.89%; under `O=C(Nc1ccc2[nH]ncc2c1)N1CCCNCC1`, 5.34% (active). Regarding `Cc1ccccc1-n1c(SCC#N)nc2c(sc(=S)n2-c2ccccc2C)c1=O`, the activation is -0.0279%. Regarding `COc1ccc(-c2c(C)oc3cc(OC)ccc3c2=O)cc1`, the activation is 0.167%. Then `COc1cc(C=O)ccc1OCc1ccc(Br)cc1`, with -0.687%; and `COC(=O)CN1C=C(C(=O)OC)C(c2ccc(OC)c(O)c2)C(C(=O)OC)=C1`, with 6.57% (active).

Take `O=C(C(Cc1ccccc1)N1C(=O)C2C3c4ccccc4C(c4ccccc43)C2C1=O)N1CCOCC1` (stereo not drawn): the activation was 6.8% (active). Then `Cc1cc(C)c(/C=N/NC(=O)c2nnn(-c3nonc3N)c2CN(C)C)c(C)c1`, with -0.818%; and `Cc1ccc(-c2noc(CNC(=O)c3cc(C)ccc3C)n2)cc1`, with 0.749%. Then `CNC(=O)CSc1nc2c(c(=O)n(C)c(=O)n2C)n1Cc1ccc(F)cc1`, with 0.114%; and `CC(/C=N\NC(=O)CSc1nc(C)cc(C)n1)=C\c1ccccc1`, with 9.38% (active).

As for `CC1Cc2ccccc2N1S(=O)(=O)c1nnc(NC(=O)c2ccc(F)cc2)s1` (stereo not drawn), the activation was -0.611%.
